Data published in PubChem BioAssay (NCATS).
Inconclusive results are not listed. A number with no mark means an inactive call. Calls of active or inactive are those of the source. Calls follow the shape of the dose curve; as a rule, active = well fitted curve in the direction sought with a large enough effect; inconclusive = small, poorly fitted or top-dose-only effect, or another doubt; inactive = no such curve, though single readings can be large or run the other way.

Assay: qHTS for Inhibitors of the vitamin D receptor (VDR): Hit Validation using a Texas Red Assay (AID 602201)
Settings: VDR coregulator binding, Texas Red fluorescence polarization, agonist-bound VDR ligand-binding domain; series mostly up to 57.1 µM; activity, negative = inhibition: at the top concentration
Method in brief: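 Fluorescence polarization with 1.5 uM VDR-LBD, LG19078 and 7 nM Texas Red (final). After 2 hours at ambient temperature, read at Ex 595 nm/Em 615 nm.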
% is scaled to controls: 0 for no effect and ±100 for the full control effect; potency is read from the fitted curve at half-maximal effect.

Question: For O=C(CCN1CCc2ccccc2C(O)(c2ccccc2)C1)c1ccc2c(c1)OCCO2 (stereo not given), which “activity, negative = inhibition” value is on record?
Answer: -14.6%

Question: Which Potency does the source give for C[C@@H](NC(=O)OC(C)(C)C)c1nnc(S(=O)(=O)Cc2ccccc2)o1 here?
Answer: 11.2 µM (active)

Question: Which “activity, negative = inhibition” value does the source give for CSc1nnc(NC(=O)c2nc(S(=O)(=O)Cc3ccc(C)cc3)ncc2Cl)s1 here?
Answer: -9.41%

Question: With O=C(/C=C/c1ccc(Cl)c([N+](=O)[O-])c1)c1cccnc1 as the molecule, how does the Potency read?
Answer: 4.47 µM (active)

Question: Which Potency does the source give for O=C(Nc1nc(-c2ccncc2)cs1)C1COc2ccccc2O1 (stereo not given) here?
Answer: 7.08 µM (active)

Question: With Cc1ccc(O)c(NC(=O)CCS(=O)(=O)c2nc(-c3ccc4c(c3)OCO4)cc(C(F)(F)F)n2)c1 as the molecule, how does the Potency read?
Answer: 28.2 µM (active)

Question: Which Potency does the source give for Cc1cc(C)nc(S/C=C/C(=O)c2ccccc2)n1 here?
Answer: 14.1 µM (active)

Question: Which Potency does the source give for CCOC(=O)c1sc(=S)n2c1[nH]c(=O)c1ccc(C(=O)OC)cc12 here?
Answer: 10 µM (active)

Question: Which Potency does the source give for c1ccc2c(C[n+]3csc4ccccc43)cccc2c1 here?
Answer: 10 µM (active)

Question: With COc1ccc(OCc2nnc3n2N=C(c2ccccc2)C(CC(=O)O)S3)cc1 (stereo not given) as the molecule, how does the Potency read?
Answer: 3.16 µM (active)
